The values that follow come from PubChem BioAssay (Tox21).

Assay [1] can be described thus: qHTS RealTime-Glo MT Cell Viability Assay in HEK293 cells - 0 hour (AID 1224880). Also: top concentration of the series differs between compounds; nearly all actives have a fitted effect of over 45% in size. The method in brief: (§1)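 Measured as luminescence from the same continuously cultured HEK293 wells at successive time points (0, 8, 16, 24, 32, 40 h) after compound addition. Reagent present from seeding; dosing at 5 h; incubation 37 C.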
The nature of assay [2]: A CellTox Green Cytotoxicity Assay to monitor cytotoxicity in HepG2 cells - 0 hour (AID 1224882). Also: nearly all actives have a fitted effect of over 35% in size. The method in brief:
(§2)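 Fluorescent DNA-binding dye, 600 HepG2 cells/well, 5 h preincubation then compound in DMSO; same plates read at 0–40 h, 37 C.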

Assay [3] is described as follows: A CellTox Green Cytotoxicity Assay to monitor cytotoxicity in HepG2 cells - 32 hour (AID 1224883). Also: nearly all actives have a fitted effect of over 50% in size. Also: potency is read from the fitted curve at half-maximal effect. The method in brief:
as §2

Assay [4] is described as follows: A CellTox Green Cytotoxicity Assay to monitor cytotoxicity in HEK293 cells - 8 hour (AID 1224884). Also: nearly all actives have a fitted effect of over 35% in size. Also: potency is read from the fitted curve at half-maximal effect. The method in brief:
(§3)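 Homogeneous no-lysis format: HEK293 cell suspension mixed with CellTox Green reagent, seeded, incubated 5 h at 37 C/5% CO2, then dosed by pintool with compound in DMSO.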

The nature of assay [5]: qHTS RealTime-Glo MT Cell Viability Assay in HepG2 cells - 16 hour (AID 1224885). Also: nearly all actives have a fitted effect of over 50% in size. The method in brief: (§4)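 Cells + NanoLuc/prosubstrate dispensed (600 cells/well) → 5 h at 37 C/5% CO2 → compounds in DMSO transferred → 40 h incubation at 37 C, luminescence read at 0, 8, 16, 24, 32, 40 h.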
The nature of assay [6]: qHTS RealTime-Glo MT Cell Viability Assay in HEK293 cells - 24 hour (AID 1224886). Also: nearly all actives have a fitted effect of over 50% in size. Also: potency is read from the fitted curve at half-maximal effect. The method in brief: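 Tox21 10K qHTS, HEK293, 600 cells/well, RealTime-Glo reagent co-dispensed with cells; 5 h preincubation, compound by pintool, 37 C, luminescence at 0–40 h.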
The nature of assay [7]: qHTS RealTime-Glo MT Cell Viability Assay in HEK293 cells - 8 hour (AID 1224887). Also: nearly all actives have a fitted effect of over 50% in size. Also: potency is read from the fitted curve at half-maximal effect. The method in brief:
as §1

Assay [8] in a line: A CellTox Green Cytotoxicity Assay to monitor cytotoxicity in HEK293 cells - 16 hour (AID 1224888). Also: nearly all actives have a fitted effect of over 35% in size. Also: potency is read from the fitted curve at half-maximal effect. The method, boiled down:
as §3

Assay [9] is described as follows: qHTS RealTime-Glo MT Cell Viability Assay in HepG2 cells - 0 hour (AID 1224889). Also: nearly all actives have a fitted effect of over 50% in size. Also: potency is read from the fitted curve at half-maximal effect. The method, boiled down:
as §4

Assay [10] is described as follows: A CellTox Green Cytotoxicity Assay to monitor cytotoxicity in HepG2 cells - 8 hour (AID 1224890). Also: nearly all actives have a fitted effect of over 45% in size. The method in brief:
as §2

Assay [11] in a line: qHTS assay to identify small molecule antagonists of the estrogen receptor alpha (ER-alpha) signaling pathway using the BG1 cell line in the presence of 0.1 nM 17-beta-estradiol - cell viability counter screen (AID 1259241). Also: nearly all actives have a fitted effect of over 40% in size. The method in brief: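 Live-cell protease activity (CellTiter-Fluor fluorescence, 30 min) was read in the same wells after VM7Luc4E2 cells had been exposed to compounds with 0.1 nM 17beta-estradiol for 22 hr at 37C.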

Assay [12] can be described thus: qHTS assay to identify small molecule antagonists of the androgen receptor (AR) signaling pathway using the MDA cell line in the presence of 0.5 nM R1881 - cell viability counter screen (AID 1259242). Also: nearly all actives have a fitted effect of over 45% in size. The method in brief: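 Human breast carcinoma MDA-kb2 cells, cultured without CO2, receive compounds alongside 0.5 nM (final) R1881 agonist. After 16 hr at 37C, viability is taken as live-cell protease signal.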

Assay [13] addresses Androgen receptor (Homo sapiens) (UniProt P10275). Nature of the assay: qHTS assay to identify small molecule antagonists of the androgen receptor (AR) signaling pathway using the MDA cell line in the presence of 0.5 nM R1881 (AID 1259243). Also: nearly all actives have a fitted effect of over 50% in size. The method in brief: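 Cells: MDA-kb2 (MMTV-luc). Stimulus: 0.5 nM R1881. Time: 16 hr, 37C, no CO2. Detection: ONE-Glo luminescence after 30 min at RT.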

A short description of assay [14]: qHTS assay to identify small molecule HDAC inhibitors - cell viability counter screen (AID 1259365). The method in brief:
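HCT-116 (wild type), 1,500 cells/well, overnight 37C/5% CO2; compound in DMSO 2hr; CellTiter-Glo 30min RT; luminescence read.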

The nature of assay [15]: qHTS assay to identify small molecule agonists of the sonic hedgehog signaling (Shh) pathway - cell viability counter screen (AID 1259366). Also: nearly all actives have a fitted effect of over 50% in size. Also: potency is read from the fitted curve at half-maximal effect. The method in brief:
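CellTiter-Fluor fluorescence read-out, 1 hr at 37C, added after 23hr compound exposure. Cells: 3T3 Gli1-Luc, an NIH/3T3 clone with stably integrated Gli1-Luc reporter, plated 4hr before compound.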

Assay [16] in a line: qHTS assay to identify small molecule antagonists of the sonic hedgehog signaling (Shh) pathway - cell viability counter screen (AID 1259367). Also: nearly all actives have a fitted effect of over 55% in size. The method in brief:
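Conditioned medium drove Shh signaling in 3T3 Gli1-Luc cells exposed to compounds at 37C and 5% CO2. Viability was determined from CellTiter-Fluor fluorescence, with reagent incubated 1 hr after 23 hr of treatment.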

The target in assay [17] is Estrogen receptor (Homo sapiens) (UniProt P03372). The experiment in a line: qHTS assay to identify small molecule antagonists of the estrogen receptor alpha (ER-alpha) signaling pathway using the BG1 cell line in the presence of 0.1 nM 17-beta-estradiol (AID 1259244). Also: nearly all actives have a fitted effect of over 50% in size. The method, boiled down:
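Seeding of stripped-serum-adapted VM7Luc4E2 cells, 24 h attachment, compound transfer, then 0.1 nM final 17beta-estradiol; after 22 h incubation, ONE-Glo reagent and luminescence reading.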

A short description of assay [18]: qHTS assay to identify small molecule HDAC inhibitors (AID 1259364). Also: potency is read from the fitted curve at half-maximal effect.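 Also: wild-type HCT-116 cells with endogenous class I/II HDAC activity; nearly all actives have a fitted effect of over 45% in size.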 The method, boiled down: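 After a 2 hr compound incubation (37C, 5% CO2), HCT-116 cells seeded at 1,500/well the day before received HDAC-Glo reagent; signal read as luminescence after 30 min at room temperature.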
A short description of assay [19]: A CellTox Green Cytotoxicity Assay to monitor cytotoxicity in HEK293 cells - 32 hour (AID 1224881). Also: nearly all actives have a fitted effect of over 40% in size. The method in brief: as §3
Assay [20] in a line: qHTS assay to identify small molecule phospholipidosis (PLD) inducers (AID 1259344; active = well fitted curve in the direction sought with a large enough effect; an effect the other way counts as inactive or inconclusive). The method in brief:
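After 4 h attachment on collagen I, HepG2 cells were dosed with compound alongside LipidTOX Red, kept 24 h at 37 C, fixed, and imaged for lamellar phospholipid pits.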

Values without a mark were called inactive. Inconclusive results are not listed. Calls of active or inactive are those of the source. Unless noted, calls follow the shape of the dose curve; as a rule, active = well fitted curve in the direction sought with a large enough effect in the repeat runs; inconclusive = weak or mixed curves; inactive = no such curve, though single readings can be large; an effect the other way counts as inactive or inconclusive.

Sequence of Androgen receptor (Homo sapiens) (P10275 whole entry, looked up): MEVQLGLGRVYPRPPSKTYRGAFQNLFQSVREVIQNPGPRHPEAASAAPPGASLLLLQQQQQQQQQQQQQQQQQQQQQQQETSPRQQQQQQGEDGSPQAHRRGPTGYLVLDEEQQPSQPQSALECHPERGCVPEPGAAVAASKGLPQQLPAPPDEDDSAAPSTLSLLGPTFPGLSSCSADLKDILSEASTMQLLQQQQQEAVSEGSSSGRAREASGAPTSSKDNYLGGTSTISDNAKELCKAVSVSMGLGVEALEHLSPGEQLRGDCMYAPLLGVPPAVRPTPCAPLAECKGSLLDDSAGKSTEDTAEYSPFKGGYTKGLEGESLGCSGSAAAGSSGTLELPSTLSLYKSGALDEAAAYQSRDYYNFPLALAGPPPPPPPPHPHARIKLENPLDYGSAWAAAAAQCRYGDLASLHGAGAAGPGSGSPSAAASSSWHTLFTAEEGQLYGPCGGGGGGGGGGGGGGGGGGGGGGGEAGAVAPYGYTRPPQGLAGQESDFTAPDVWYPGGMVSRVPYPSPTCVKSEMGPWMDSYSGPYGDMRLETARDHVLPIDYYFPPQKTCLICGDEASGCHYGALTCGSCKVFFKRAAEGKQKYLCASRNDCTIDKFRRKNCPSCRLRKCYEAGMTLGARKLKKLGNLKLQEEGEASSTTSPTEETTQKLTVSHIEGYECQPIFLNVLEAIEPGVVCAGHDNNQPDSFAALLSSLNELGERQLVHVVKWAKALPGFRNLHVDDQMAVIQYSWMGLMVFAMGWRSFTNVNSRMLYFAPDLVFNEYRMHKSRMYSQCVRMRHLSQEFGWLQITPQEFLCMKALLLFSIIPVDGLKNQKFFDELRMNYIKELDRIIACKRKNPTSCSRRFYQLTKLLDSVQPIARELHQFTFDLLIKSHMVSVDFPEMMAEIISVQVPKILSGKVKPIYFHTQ
Sequence of Estrogen receptor (Homo sapiens) (P03372 whole entry, looked up): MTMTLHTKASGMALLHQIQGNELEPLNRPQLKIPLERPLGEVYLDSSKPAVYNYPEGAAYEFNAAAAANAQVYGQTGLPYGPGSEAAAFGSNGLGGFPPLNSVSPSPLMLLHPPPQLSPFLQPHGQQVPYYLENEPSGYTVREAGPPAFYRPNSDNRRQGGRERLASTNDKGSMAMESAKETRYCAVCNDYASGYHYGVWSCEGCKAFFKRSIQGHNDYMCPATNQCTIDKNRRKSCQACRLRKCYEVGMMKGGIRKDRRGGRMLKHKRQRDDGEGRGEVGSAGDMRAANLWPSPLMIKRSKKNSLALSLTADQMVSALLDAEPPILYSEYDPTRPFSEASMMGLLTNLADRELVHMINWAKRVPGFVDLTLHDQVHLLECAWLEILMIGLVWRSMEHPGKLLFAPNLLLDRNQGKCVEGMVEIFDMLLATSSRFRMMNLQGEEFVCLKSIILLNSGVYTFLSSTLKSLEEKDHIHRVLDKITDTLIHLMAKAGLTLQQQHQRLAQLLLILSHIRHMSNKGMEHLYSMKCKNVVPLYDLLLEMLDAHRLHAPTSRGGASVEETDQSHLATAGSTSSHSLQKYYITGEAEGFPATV

Turning to `O=C(O)/C=C/c1ccc(/C=C/C(=O)O)cc1`, the molecule was called inactive in assay [1], in [5], in assay [11], in assay [12], in assay [14] and in assay [16]. Besides, the Potency entry in assay [2], in assay [3], in [4], in assay [6], in [7] and in assay [8] was “inactive” in each case. In addition, the Potency entry in [9], in [10], in assay [13] and in assay [15] was “inactive” throughout.
As for `c1ccc(CCCc2ccccn2)cc1`, the molecule was classed as inactive in assay [1], in assay [5], in [11], in assay [12], in assay [17] and in [14]. The result in assay [16] was inactive. Also, the Potency entry in assay [2], in [3], in assay [4], in assay [6], in assay [7] and in assay [8] was “inactive” each time. Moreover, the Potency result in assay [9], in [10] and in assay [15] was “inactive” each time. The Potency in assay [18] is 4.33 µM (active).
In the case of `CC(C)CCCC(C)NCCC(C)C` (configuration not stated), the molecule was classed as inactive in [1], in [5], in [11], in [12], in assay [17] and in [14]. Further, in assay [16], the outcome was inactive. Also, the Potency entry in [19], in assay [3], in assay [4], in assay [7], in assay [8] and in [9] was “inactive” in each case. Also, the Potency result in assay [10], in assay [13] and in assay [15] was “inactive” throughout.
In the case of `CC/C=C\CCCCO`, the result in assay [1], in [5], in [11], in assay [12], in [17] and in assay [16] was inactive. Besides, the Potency entry in assay [19], in assay [4], in [6], in assay [7], in [8] and in assay [9] was “inactive” each time. The Potency entry in assay [10] and in [15] was “inactive” each time.
On to `CN(C)C(=O)C(CCN1CCC(O)(c2ccc(Cl)cc2)CC1)(c1ccccc1)c1ccccc1`, for which the molecule was classed as inactive in assay [1] and in [14]. The Potency in [3] was 19 µM (active); in [6], 9.52 µM (active); in [7], 12 µM (active); in [15], 16.8 µM (active). The Potency entry in assay [4], in [8], in assay [9] and in [18] was “inactive” in each case.
Regarding `C/C=C1\C(=O)C[C@H]2[C@@H]3CCC4=CC(=O)CC[C@]4(C)[C@H]3CC[C@]12C`, the Potency entry in assay [2], in [3], in [4], in assay [8] and in assay [10] was “inactive” each time. Further, the molecule was called inactive in assay [5], in assay [11], in [12], in assay [17], in assay [14] and in assay [16]. For the same molecule, the Potency in assay [9] is 7.61 µM (active).
As for `c1cc(CN2CCCCC2)cc(OCCCNc2nc3ccccc3s2)c1`, the molecule was called inactive in [1], in [11] and in [14]. In addition, the Potency is 23.9 µM (active) in assay [3] and 9.52 µM (active) in assay [7]. Moreover, the Potency result in [4], in assay [8], in assay [9], in assay [10], in assay [20] and in [18] was “inactive” throughout.
For the molecule `O=C1C(CCS(=O)c2ccccc2)C(=O)N(c2ccccc2)N1c1ccccc1` (configuration not stated), the call in assay [1], in assay [5], in assay [11], in assay [12], in assay [17] and in assay [14] was inactive. The molecule was classed as inactive in assay [16]. Besides, the Potency entry in assay [3], in assay [4], in assay [6], in [7], in assay [8] and in assay [9] was “inactive” in each case. In addition, the Potency entry in [10], in [20] and in assay [18] was “inactive” each time.
Regarding `CC(C)CCCCCCN`, the call in [1], in [11], in assay [12], in [17], in assay [14] and in [16] was inactive. In addition, the Potency result in [2], in [3], in assay [4], in assay [6], in assay [7] and in [8] was “inactive” in each case. Further, the Potency entry in [9], in assay [10], in assay [13], in assay [18] and in [15] was “inactive” in each case.
For `NC(=O)c1ncn([C@@H]2O[C@H](CO)[C@@H](O)[C@H]2O)c1O`, the molecule was classed as inactive in [1], in assay [5], in assay [11], in assay [12], in assay [17] and in assay [14]. In addition, in assay [16], the call was inactive. In addition, the results for the Potency in assay [4] and in assay [8] were 23.9 µM (active) and 19 µM (active), respectively. Also, the Potency entry in assay [7], in [9], in assay [20] and in [15] was “inactive” each time.
Turning to `CC(O)CN(CCCN(C)C)CCCN(C)C` (configuration not stated), the outcome in assay [1], in assay [5], in [11], in [12], in [14] and in assay [16] was inactive. The Potency result in assay [2], in [3], in [4], in assay [6], in assay [7] and in assay [8] was “inactive” each time. The Potency result in [9], in assay [10] and in assay [15] was “inactive” each time.
